# Structures can show the parent of a compound that is named as a salt. ± gives the standard deviation of the averaged measurements.
# Tested on: MDA-MB-231
# Assay: cell viability relative to vehicle unstimulated control (fraction); higher = more viable cells
# Conditions: pre-treatment time: 18 h then 24 h IFNg/TNF
# 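Note: viability of the cells left after supernatant collection, read with Deep Blue dye added for 4 h, as absorbance at 570 nm minus 600 nm.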
row,SMILES,cell viability
1,COc1ccc(CC2c3cc(OC)c(OC)cc3CCN2C)cc1OC (configuration not stated) [Laudanosine] (compound dose: 10 uM),1.02 ± 0.043
2,C[C@]1(C(=O)O)CCC[C@]2(C)c3cc(O)ccc3CC[C@@H]12 [Podocarpic acid] (compound dose: 10 uM),0.946 ± 0.07
3,COc1cc2c(c(OC)c1OC)-c1ccc(OC)c(=O)cc1[C@@H](NC(C)=O)CC2 [Colchicine] (compound dose: 10 uM),0.802 ± 0.097
4,CC(C)=CCC[C@](C)(O)[C@H]1CC[C@]2(C)[C@@H]1[C@H](O)C[C@@H]1[C@@]3(C)CC[C@H](O[C@@H]4O[C@H](CO)[C@@H](O)[C@H](O)[C@H]4O)C(C)(C)[C@@H]3CC[C@]12C [Ginsenoside Rh2] (compound dose: 10 uM),0.908 ± 0.049
5,COc1cc2c3cc1Oc1cc(ccc1O)C[C@@H]1c4c(cc(OC)c(O)c4Oc4ccc(cc4)C[C@H]3N(C)CC2)CCN1C [Curine] (compound dose: 10 uM),0.654 ± 0.038
6,CC(C)[C@]12CC(=O)[C@H](C)[C@H]1C2 [α-Thujone] (compound dose: 10 uM),1.05 ± 0.058
7,CC(C)=CCC[C@H](C(=O)O)[C@H]1CC[C@]2(C)C3=C(CC[C@@]12C)[C@@]1(C)CCC(=O)C(C)(C)[C@H]1CC3 [β-Elemonic acid] (compound dose: 10 uM),1.03 ± 0.034
8,O=C(O)c1ccc(=O)[nH]c1 [6-hydroxypyridine-3-carboxylic acid] (compound dose: 10 uM),0.99 ± 0.039
9,CN1[C@@H]2CC[C@H]1C[C@@H](OC(=O)[C@H](CO)c1ccccc1)C2 [Hyoscyamine hydrobromide] (compound dose: 10 uM),1.03 ± 0.024
10,CC(C)=CCC[C@@](C)(O)[C@H]1CC[C@]2(C)[C@@H]1[C@H](O)C[C@@H]1[C@@]3(C)CC[C@H](O)C(C)(C)[C@@H]3[C@@H](O[C@@H]3O[C@H](CO)[C@@H](O)[C@H](O)[C@H]3O)C[C@]12C [(20R)-Ginsenoside Rh1] (compound dose: 10 uM),0.9611 ± 0.0044
11,CCCCCCCCCCCCCC(=O)O[C@@H]1[C@@H](C)[C@@]2(O)[C@@H](C=C(CO)C[C@]3(O)C(=O)C(C)=C[C@@H]23)[C@@H]2C(C)(C)[C@]12OC(C)=O [12-O-tetradecanoyl phorbol-13-acetate] (compound dose: 10 uM),1.06 ± 0.043
12,O=C([O-])c1ccc[n+]([C@@H]2O[C@H](CO)[C@@H](O)[C@H]2O)c1 [Nicotinic acid riboside] (compound dose: 10 uM),0.784 ± 0.36
13,C[C@@]1(C(=O)O)CC[C@]2(C)CC[C@]3(C)C4=CC(=O)c5c(cc(O)c(O)c5C=O)[C@]4(C)CC[C@@]3(C)[C@@H]2C1 [Demethylzeylasteral] (compound dose: 10 uM),0.786 ± 0.1
14,C/C=C(/C)C(=O)O[C@H]1[C@@H]2[C@H](C)C(=O)O[C@@H]2C[C@@H](C)[C@@H]2C=CC(=O)[C@]21C [Brevilin A] (compound dose: 10 uM),0.75 ± 0.035
15,"C=C1CC[C@H]2[C@@H](/C=C(\C)C(=O)[C@@]3(OC(C)=O)C[C@H](C)[C@H](OC(=O)c4ccccc4)[C@@H]3[C@H]1OC(C)=O)C2(C)C [5,15-Diacetyl-3-benzoyllathyrol] (compound dose: 10 uM)",1.031 ± 0.01
16,C=C[C@@H]1C2=CCOC(=O)C2=CO[C@H]1O[C@@H]1O[C@H](CO)[C@@H](O)[C@H](O)[C@H]1O [Gentiopicroside] (compound dose: 10 uM),0.981 ± 0.0079
17,COc1ccc2c(c1O)-c1c(O)c(OC)cc3c1[C@H](C2)N(C)CC3 [Corytuberine] (compound dose: 10 uM),0.829 ± 0.025
18,C=C1CC[C@H]2[C@@H](/C=C(\C)C(=O)[C@@]3(O)C[C@H](C)[C@H](O)[C@@H]3[C@@H]1O)C2(C)C [Lathyrol] (compound dose: 10 uM),1.08 ± 0.11
19,C=C1[C@H](OC(=O)c2ccccc2)C[C@H]2[C@@H](/C=C(\C)C(=O)[C@@]3(OC(C)=O)C[C@H](C)[C@H](OC(=O)c4ccccc4)[C@@H]3[C@H]1OC(C)=O)C2(C)C [Euphorbia Factor L2] (compound dose: 10 uM),0.847 ± 0.044
20,C/C=C(/C)C(=O)O[C@H]1C(C)=C[C@]23C(=O)[C@@H](C=C(C)[C@@H](O)[C@]12O)[C@H]1[C@@H](C[C@H]3C)C1(C)C [20-Deoxyingenol 3-angelate] (compound dose: 10 uM),1.04 ± 0.05
21,CN[C@H]1CCc2cc(OC)c(OC)c(OC)c2-c2ccc(OC)c(=O)cc21 [Demecolcine (colcemid)] (compound dose: 10 uM),0.847 ± 0.13
22,CC(=O)O[C@@H]1[C@H]2[C@@H](OC(=O)Cc3ccccc3)[C@@H](C)C[C@]2(OC(C)=O)C(=O)/C(C)=C/[C@@H]2[C@H](CC[C@]13CO3)C2(C)C [Euphorbia Factor L1] (compound dose: 10 uM),0.909 ± 0.045
23,CC(=O)O[C@@H]1[C@H]2[C@@H](OC(=O)Cc3ccccc3)[C@@H](C)C[C@]2(OC(C)=O)C(=O)/C(C)=C/[C@@H]2[C@H](CC[C@]13CO3)C2(C)C [Euphorbia factor L1] (compound dose: 10 uM),1.12
24,CC(C)(O)/C=C/C(=O)[C@](C)(O)[C@H]1[C@H](O)C[C@@]2(C)[C@@H]3CC=C4[C@@H](C[C@H](O)C(=O)C4(C)C)[C@]3(C)C(=O)C[C@]12C [Cucurbitacin D] (compound dose: 10 uM),0.55 ± 0.022
25,COc1cc2c3c(c1OC)-c1ccccc1C[C@H]3N(C)CC2 [Nuciferine] (compound dose: 10 uM),1.05 ± 0.051
26,CCCCCCCCCCCCCC(=O)O[C@@H]1[C@@H](C)[C@@]2(O)[C@@H](C=C(CO)C[C@]3(O)C(=O)C(C)=C[C@@H]23)[C@@H]2C(C)(C)[C@]12OC(C)=O [Phorbol 12-Myristate 13-Acetate] (compound dose: 10 uM),1.09 ± 0.038
27,COC(=O)[C@]1(C)CC[C@]2(C)CC[C@]3(C)C4=CC=C5C(=CC(=O)C(O)=C5C)[C@]4(C)CC[C@@]3(C)[C@@H]2C1 [Pristimerin] (compound dose: 10 uM),-0.0372 ± 0.0069
